The campaign covered roughly 290,000 compounds. About 2,200 (0.76%) were called active. The sample as a whole holds a higher share of actives than the screen did. A number with no mark means an inactive call. Rule as the data show it: active = inhibition above about 30%; inconclusive = no clear call, values can overlap the other calls; inactive = below that.

As a reminder, the inhibition is the relative decrease from the control value, in per cent.

For this test, the target named is Protein RecA (Mycobacterium tuberculosis (strain ATCC 25618 / H37Rv)) (UniProt P9WHJ3). Briefly: Mtb RecA intein splicing inhibitors, primary screen, biochemical, fluorescence, HTS (AID 2221).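 Also: 0% = vehicle wells and 100% = reference inhibitor control wells.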 Particulars: cell-free RecA intein splicing, stronger effect = higher value, concentration not given here.
Sequence of Protein RecA (Mycobacterium tuberculosis (strain ATCC 25618 / H37Rv)) (P9WHJ3 whole entry, looked up): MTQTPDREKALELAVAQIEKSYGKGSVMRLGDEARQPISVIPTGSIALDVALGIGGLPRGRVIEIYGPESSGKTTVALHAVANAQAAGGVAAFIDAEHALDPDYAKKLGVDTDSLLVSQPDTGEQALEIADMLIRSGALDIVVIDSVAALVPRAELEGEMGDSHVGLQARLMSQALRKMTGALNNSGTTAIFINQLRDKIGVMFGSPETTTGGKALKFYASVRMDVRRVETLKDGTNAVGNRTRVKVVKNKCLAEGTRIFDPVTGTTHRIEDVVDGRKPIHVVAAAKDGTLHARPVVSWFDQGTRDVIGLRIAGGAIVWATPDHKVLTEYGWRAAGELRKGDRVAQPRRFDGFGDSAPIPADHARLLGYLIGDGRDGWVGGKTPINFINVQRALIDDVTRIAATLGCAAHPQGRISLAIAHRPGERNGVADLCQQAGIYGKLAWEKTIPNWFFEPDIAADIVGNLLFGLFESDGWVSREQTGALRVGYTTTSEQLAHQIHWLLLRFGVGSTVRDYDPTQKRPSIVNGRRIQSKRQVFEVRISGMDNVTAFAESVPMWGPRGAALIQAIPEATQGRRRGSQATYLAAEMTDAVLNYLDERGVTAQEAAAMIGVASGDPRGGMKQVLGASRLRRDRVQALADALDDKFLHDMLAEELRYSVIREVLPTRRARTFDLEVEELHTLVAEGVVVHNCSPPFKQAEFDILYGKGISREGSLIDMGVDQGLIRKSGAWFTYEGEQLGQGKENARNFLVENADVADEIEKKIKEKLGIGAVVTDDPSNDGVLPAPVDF
`CCOc1ccc(C(CC(=O)O)NC(=O)Cc2ccccc2)cc1OC` (stereo not drawn): the inhibition was -1.09%.
For the compound `CC1CCC(NC(=O)C2c3ccccc3C(=O)N2Cc2ccc3c(c2)OCO3)CC1` (stereo not drawn), the inhibition is -1.41%.
As to `CCOC(=O)C(C)n1cnc2c(nnn2-c2ccc(F)cc2)c1=O` (stereo not drawn), the inhibition is -0.542%.
The same measure for `Cc1nn(Cc2ccccc2)c2c1C(c1ccccc1)C(C#N)=C(N)O2` (stereo not drawn): 66.3% (active); for `COc1ccc(-c2csc(Nc3ccc(O)cc3)n2)cc1`: 33.3% (active); for `CCCc1nnc(NC(=O)CCC(=O)NC2CC2)s1`: -1.59%.
`Cc1nn(CC(=O)NC2CCCCC2)c(=O)c2cccn12`: the inhibition is -1.92%.
Under `CC1=NN(Cc2ccccc2)C(=O)/C1=C/c1ccc(N(C)C)cc1` stands 42.9% (active); under `O=C(CN1CCN(S(=O)(=O)c2ccc(Br)cc2)CC1)Nc1ccccc1C(=O)c1ccccc1`, -0.838%; under `CN(C)S(=O)(=O)c1ccc(C(=O)NCCN=C2NS(=O)(=O)c3ccccc32)cc1`, -1.53%.
Take `Oc1c(Cl)cc(Cl)c(Cl)c1Cc1c(O)c(Cl)cc(Cl)c1Cl`: the inhibition was 43.2% (active).
Under `Cc1cccc(NC(=O)NC(=S)NC(=O)c2ccccc2)c1` stands 1.58%; under `Cc1ccc(-c2nnc(Nc3ccc(C(=O)N(C)C)cc3)c3ccccc23)cc1S(N)(=O)=O`, -0.54%; under `CC(OC(=O)CNC(=O)c1cccc(F)c1)C(=O)NC1CCCCC1C` (stereo not drawn), -0.912%.
In the case of `O=C(Oc1ccc(Br)cc1C(=S)N1CCOCC1)c1cccc([N+](=O)[O-])c1`, the inhibition is 32.3% (active).
Regarding `O=C(Nc1ccccc1-c1nnn(CC(=O)N2CCN(c3ccccc3)CC2)n1)c1cccs1`, the inhibition is 0.619%.
In the case of `Cc1ccc(OCCCn2c(=O)oc3ccccc32)cc1`, the inhibition is 2.53%.
For the compound `CCOC(=O)C1=C(CC)OC(N)=C(C#N)C1c1ccc(F)cc1F` (stereo not drawn), the inhibition was -3.52%.
Take `CN(C)c1ccc(C=NCCc2ccc(S(N)(=O)=O)cc2)cc1`: the inhibition is -4.96%.
In the case of `Cc1cc(C)nc(SCc2nnc(SCC(=O)OC3CCCCC3)o2)n1`, the inhibition was 0.246%.
`Cc1noc(C)c1C(=O)N1CCOCC1`: the inhibition was 1.19%.
Turning to `CCCOc1ccc(Cl)cc1Nc1nc(NCCO)nc(N2CCCC2)n1`, the inhibition was -0.826%.
The same measure for `CC(C)OC(=O)CN1C(=O)C(=O)c2ccccc21`: 40% (active); for `O=C(CN1C(=O)CC(c2ccccc2)=Nc2ccccc21)NC1CCCCC1`: -1.07%; for `CCOC(=O)C1=C(C)OC(N)=C(C#N)C1c1cncc(-c2ccc(F)cc2)c1` (stereo not drawn): 2.26%.
Regarding `COc1ccc(-c2nnc(SC(=O)N3c4ccccc4Sc4ccccc43)o2)cc1`, the inhibition is 46.6% (active).
On to `CCCOc1ccc(/C=N/NC(=O)C2CC2)c(OCCC)c1`, for which the inhibition is -1.61%.
For the compound `Cc1ccc(-c2nc(SCC(=O)Nc3ccccc3OC(F)F)c3c(C)c(C(=O)O)sc3n2)cc1`, the inhibition was 2.99%.
With `CCn1c(CC(=O)Nc2ccccc2)nnc1SCC(=O)N1CCOCC1`, the inhibition was -3.34%.
As for `Cc1cc(C)n2nc(SCC(N)=O)nc2n1`, the inhibition is -1.48%.
On to `COc1cccc(CN(C)C(=O)CC23CC4CC(CC(C4)C2)C3)c1OC`, for which the inhibition is 9.37%.
Turning to `O=C(CCS(=O)(=O)c1ccccc1Cl)Nc1ccc(S(=O)(=O)Nc2ncccn2)cc1`, the inhibition is -0.502%.
As to `CCN(CC)c1ccc([N+](=O)[O-])c2cccnc12`, the inhibition was 14.5%.
Take `COc1ccccc1NC(=O)/C=C/C(=O)O`: the inhibition was -1.49%.
Consider `CC(C)(C)OC(=O)c1c(N)n(CCCN2CCCC2=O)c2nc3ccccc3nc12`, for which the inhibition was -350%.
As for `ClC1(Cl)CC1CSc1ncn[nH]1` (stereo not drawn), the inhibition was -0.379%.
Under `C=CCOC(=O)C1=C(C)OC(N)=C(C#N)C1c1ccc(F)cc1` (stereo not drawn) stands 5.83%.
As for `NC(=O)c1cc(S(=O)(=O)NCCCc2ccco2)cs1`, the inhibition was -6.35%.
For `Cc1cc(=O)n2nc(N3CCC(C(=O)Nc4c(F)c(F)c(F)c(F)c4F)CC3)sc2n1`, the inhibition is 0.056%.
Consider `COc1c(O)ccc2c1CN1CCc3cc4c(cc3C1C2)OCO4` (stereo not drawn), for which the inhibition is 68.5% (active).
Take `COc1ccc(N=C(C)c2sc3ccccc3c2O)cc1`: the inhibition is 0.51%.
Take `CCN(CC)S(=O)(=O)c1ccc(Cl)c(NC(=O)c2ccncc2)c1`: the inhibition was -0.0873%.
In the case of `COc1ccc(NC(=O)c2cnc(NS(=O)(=O)c3ccccc3)nc2)cc1`, the inhibition is 0.334%.
The same measure for `COc1cccc(NC(=O)c2ccc3c(SCC(=O)O)c4c(nc3c2)CCCC4)c1`: 16.6%; for `CCNC(=O)CSc1nc(-c2ccccc2)cs1`: 0.44%; for `COc1ccc(C2NC(=S)NC3=C2CCc2ccccc23)cc1OC` (stereo not drawn): 45.9% (active).
For the compound `CC1(C)CC(=O)c2cnc3nc4ccccc4n3c2C1`, the inhibition is -0.669%.
The same measure for `CC12CCC(C(=O)N(c3cccc(Cl)c3)C1=O)C2(C)C` (stereo not drawn): 2.02%.
As for `COc1ccc(C2CC(c3cccs3)Nc3nnnn32)cc1` (stereo not drawn), the inhibition was 2.29%.
With `COc1cc(C(=S)N2CCOCC2)cc(OC)c1OC(=O)c1cc([N+](=O)[O-])cc([N+](=O)[O-])c1`, the inhibition is -0.59%.
Take `CCC(c1nnnn1Cc1ccco1)N(CCc1ccccc1)Cc1cc2ccc(OC)cc2[nH]c1=O` (stereo not drawn): the inhibition was 16.5%.
For the compound `COc1ccc(C(=O)NNC(=S)NC(=O)c2ccccc2)cc1`, the inhibition is 7.5%.
For `COc1ccc(-c2cc(C(=O)n3cnc4ccccc43)c3ccccc3n2)cc1`, the inhibition is 37.7% (active).
As to `COc1ccccc1/C=C/C(=O)NC(=S)N1CCOCC1`, the inhibition is 1.89%.
For `CCOC(=O)c1c(C)[nH]c2c1-c1ccccc1C(=O)C2=O`, the inhibition was 97.6% (active).
With `CCC(C)N(C(=O)Cn1nc(C)c([N+](=O)[O-])c1C)C1CCS(=O)(=O)C1` (stereo not drawn), the inhibition is 2.19%.
Consider `CC1=NNC(=O)C1CCC(=O)N/N=C\c1cccc(Cl)c1` (stereo not drawn), for which the inhibition was -2.34%.
As to `COc1ccc(OC)c(/C(C)=N\NC(=O)c2cc3cc(Cl)ccc3n2C)c1`, the inhibition was 9.04%.
The same measure for `Cc1ccc(Sc2cc(N3CCOCC3)nc(-c3ccccc3)n2)cc1`: -0.766%.
In the case of `Cc1ccc(CC2CC(=O)N(c3nc(C)cc(C)n3)C2=O)cc1` (stereo not drawn), the inhibition is -1.07%.
On to `Cc1[nH]c(C)c(S(=O)(=O)N2CCN(c3cccc(C(F)(F)F)c3)CC2)c1C(=O)N1CCCC1`, for which the inhibition was 0.869%.
As for `O=C(O)/C=C/C(=O)Nc1ccc(F)cc1F`, the inhibition was 0.519%.
For `Cc1ccccc1C(CC(=O)c1cccs1)C(C#N)C#N` (stereo not drawn), the inhibition is 63.2% (active).
For the compound `CN(c1cccc(NC(=O)Nc2ccc(Cl)cc2)c1)S(C)(=O)=O`, the inhibition was 4.89%.
As to `CC(=O)O[C@]1(C(C)=O)CC[C@H]2[C@@H]3C=C(C)C4=CC(=O)CC[C@]4(C)[C@H]3CC[C@@]21C`, the inhibition is 11%.
Under `CC(C)C(NC(=O)C1CCC(C(C)(C)C)CC1)C(=O)NCCCN1CCCCC1` (stereo not drawn) stands 0.406%; under `CC(=O)C12CC(C)=C(C)CC1CC1C3CCC4=CC(=O)CCC4(C)C3CCC12C` (stereo not drawn), 36% (active).
With `CCOC(=O)C1=C(c2ccccc2)NC(=S)NC1c1ccc(Cl)cc1` (stereo not drawn), the inhibition was 8.84%.
Consider `CCN(CC)S(=O)(=O)c1cc([N+](=O)[O-])ccc1NNC(=O)Nc1ccccc1`, for which the inhibition was 0.713%.
For `Cc1nnc(NC(=O)CCCOc2ccccc2)s1`, the inhibition is -1.92%.
Consider `CC(=O)c1c(C)c[nH]c1C`, for which the inhibition was 0.735%.
For the compound `COc1ccc(S(=O)(=O)/N=C2\C=C(NS(=O)(=O)c3ccccc3)C(=O)c3ccccc32)cc1`, the inhibition is 36.2% (active).
For the compound `COc1ccc(Nc2ncnc3ccc(Br)cc23)c(OC)c1`, the inhibition is -1.95%.
With `Cc1cccc(NC(=S)Nc2ccc3cn[nH]c3c2)c1`, the inhibition is 3.44%.
As to `NC1=NN(c2cccc(C(=O)O)c2)C(=O)C1`, the inhibition was 83.8% (active).
For the compound `Cc1nn(-c2ccc([N+](=O)[O-])cc2)c(N)c1-c1ccccc1`, the inhibition was 0.233%.
As to `Cn1c(=O)c2sccc2n(Cc2ccc(Br)cc2)c1=O`, the inhibition is 1.32%.
As to `C=CCOc1ccc(/C=C2/C(=O)ON=C2C)cc1OCC`, the inhibition is 0.545%.
Consider `Cc1nnc(SCC(=O)N2CCOCC2)[nH]c1=O`, for which the inhibition is -0.0115%.
As for `Cc1ccc(F)cc1NC(=O)Cc1nn(C)c(=O)c2ccccc12`, the inhibition was -33.8%.
Consider `Cc1ccc(NC(=O)CSc2nnc(CNC(=O)c3ccccc3F)o2)cc1`, for which the inhibition was -1.52%.
The same measure for `Cc1ccc(Cl)cc1NC(=O)C1CCN(S(C)(=O)=O)CC1`: 4.05%.
Consider `Cc1ccc(SCC2=NNC(=O)C2)cc1`, for which the inhibition is 87.8% (active).
Take `CC1CN(C(=O)CCC(=O)NCCCN2CCC(Cc3ccccc3)CC2)c2cc(Cl)ccc2O1` (stereo not drawn): the inhibition is 4.67%.
As for `O=C(Cc1ccccc1)Nc1ccc(C(=O)Nc2ccccc2C(=O)O)cc1`, the inhibition is 0.81%.
As for `O=C(CN1CCN(C(=S)NC2CCCC2)CC1)Nc1ccc(Oc2ccccc2)cc1`, the inhibition was 5.42%.
Under `CCN1CCN(c2ccc(NC(=O)c3cnccn3)cc2)CC1` stands -0.413%.
`Oc1ccc(/C=N/Nc2nc(-c3ccccc3F)nc3ccccc23)c(O)c1`: the inhibition was 10.7%.
The same measure for `CN1c2ccc(C=O)c3c(C=O)ccc(c23)N(C)C1(C)C`: 63.9% (active); for `Cc1cc(C)c2c3c(sc2n1)C(c1ccccc1)C(C#N)=C(N)O3` (stereo not drawn): -1.99%; for `CCn1nnnc1SCC(=O)Nc1ccc(N(C)C)cc1`: -2.84%.
As for `Cc1nc2ccccn2c(=O)c1NC(=O)c1cccs1`, the inhibition was -0.75%.
For `COc1ccc(C(=O)NC2CC(C)(C)NC(C)(C)C2)cc1OC`, the inhibition was 0.554%.

The record behind these values is PubChem BioAssay AID2221 (Broad Institute, 2009).
